Data as given in PubChem BioAssay (Tox21).
Where “and” joins values, the source holds several entries; their conditions need not be identical. Equal values may be shown once. Inconclusive results are not listed. Calls of active or inactive are those of the source. Unless noted, the call rests on the fitted dose curve; in most records, active means well fitted curve in the direction sought with a large enough effect in the repeat runs; inconclusive means weak or mixed curves; inactive means no such curve, though single readings can be large; an effect the other way counts as inactive or inconclusive.

Tests used:
[1] = qHTS assay to test for compound auto fluorescence at 535 nm (green) in HEK293 cells (AID 720680)
[2] = qHTS assay to test for compound auto fluorescence at 460 nm (blue) in HEK293 cell free culture (AID 720681)
Method in brief: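 Blue fluorescence (Ex 405/Em 460 nm, triamterene-equivalent) was read immediately after pin transfer of compound or DMSO into medium (DMEM, 10% FBS) without cells.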

[3] = qHTS assay to test for compound auto fluorescence at 535 nm (green) in HEK293 cell free culture (AID 720682)
Method in brief: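 Steps: dispense DMEM/10% FBS into empty wells; pin in compound or DMSO; measure fluorescence at 485/535 nm. Values are fluorescein equivalents.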

[4] = qHTS assay to test for compound auto fluorescence at 590 nm (red) in HEK293 cell free culture (AID 720683)
Method in brief: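 Red-channel autofluorescence of compounds in culture medium (DMEM, 10% FBS), no cells, measured at 540/590 nm. Rose Bengal sodium is the reference fluorophore for equivalence.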

[5] = qHTS assay to test for compound auto fluorescence at 590 nm (red) in HepG2 cell free culture (AID 720684)
Method in brief: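 Steps: dispense MEM/10% FBS medium, no cells; pin compound or DMSO vehicle; read red channel, Ex/Em 540/590 nm. Output given as Rose Bengal sodium equivalents.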

[6] = qHTS assay to test for compound auto fluorescence at 460 nm (blue) in HepG2 cell free culture (AID 720685)
Method in brief: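 Compound (23 nL) or DMSO pinned into cell-free MEM with 10% FBS; blue fluorescence read at 405/460 nm excitation/emission, expressed as auto-fluorescence equivalency to triamterene.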

[7] = qHTS assay to test for compound auto fluorescence at 535 nm (green) in HepG2 cell free culture (AID 720686)
[8] = qHTS assay to test for compound auto fluorescence at 460 nm (blue) in HepG2 cells (AID 720687)
Method in brief: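 Blue-channel autofluorescence (Ex/Em 405/460 nm, triamterene-equivalent) was measured after 1 hr compound exposure at 37 C, 5% CO2. Cells were HepG2, plated overnight at 37 C in MEM plus 10% FBS.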

[9] = biological target: Glucocorticoid receptor (Homo sapiens) (UniProt P04150); experiment: qHTS assay to identify small molecule agonists of the glucocorticoid receptor (GR) signaling pathway (AID 720691; active means well fitted activation curve with a large enough effect in the signal ratio in the repeat runs, not every such curve was filed as active; the % refers to the signal ratio); settings: GR-bla HeLa, beta-lactamase reporter ratio, 18 h; activation: at 62.4 µM (top of the series)
Chain of Glucocorticoid receptor (Homo sapiens) (P04150 whole entry, looked up): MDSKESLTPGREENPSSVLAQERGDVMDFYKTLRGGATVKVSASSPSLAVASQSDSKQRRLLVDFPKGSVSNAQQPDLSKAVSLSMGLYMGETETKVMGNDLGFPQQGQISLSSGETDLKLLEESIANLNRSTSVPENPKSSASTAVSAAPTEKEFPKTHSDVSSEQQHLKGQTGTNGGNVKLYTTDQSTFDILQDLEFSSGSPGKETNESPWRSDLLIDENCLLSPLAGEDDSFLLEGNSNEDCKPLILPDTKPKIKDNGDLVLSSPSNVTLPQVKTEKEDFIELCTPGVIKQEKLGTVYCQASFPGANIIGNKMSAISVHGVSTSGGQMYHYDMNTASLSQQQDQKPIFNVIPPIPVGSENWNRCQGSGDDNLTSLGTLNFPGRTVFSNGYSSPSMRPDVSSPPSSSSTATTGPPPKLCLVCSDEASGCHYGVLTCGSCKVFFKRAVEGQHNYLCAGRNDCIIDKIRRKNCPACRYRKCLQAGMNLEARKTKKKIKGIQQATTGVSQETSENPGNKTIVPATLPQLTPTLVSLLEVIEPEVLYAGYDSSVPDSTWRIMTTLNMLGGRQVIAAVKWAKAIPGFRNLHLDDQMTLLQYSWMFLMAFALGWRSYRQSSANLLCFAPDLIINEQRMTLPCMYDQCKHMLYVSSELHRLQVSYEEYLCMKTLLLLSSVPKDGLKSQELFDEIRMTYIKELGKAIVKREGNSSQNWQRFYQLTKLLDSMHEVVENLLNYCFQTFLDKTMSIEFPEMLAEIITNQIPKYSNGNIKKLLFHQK
Method in brief: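 qHTS in GR-bla HeLa cells: 4 h settling at 37 C/5% CO2, 18 h compound incubation at 37 C, 2 h LiveBLAzer B/G FRET substrate at room temperature, fluorescence intensity measured.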

[10] = biological target: Glucocorticoid receptor (Homo sapiens) (UniProt P04150); experiment: qHTS assay to identify small molecule antagonists of the glucocorticoid receptor (GR) signaling pathway (AID 720692; active means well fitted inhibition curve with a large enough effect in the signal ratio in the repeat runs, not every such curve was filed as active; the % refers to the signal ratio; further: potency means the concentration at half of the fitted maximal effect)
Method in brief: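 Inhibition of glucocorticoid signalling is measured in HeLa cells with a GRE-controlled beta-lactamase reporter; cells are co-treated with compound and 5 nM dexamethasone (final) for 18 h before FRET substrate readout.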

[11] = qHTS assay to identify small molecule antagonists of the glucocorticoid receptor (GR) signaling pathway - cell viability counter screen (AID 720693); further: nearly all actives have a fitted effect of over 55% in size
[12] = qHTS assay for identifying genotoxic compounds that show differential cytotoxicity against isogenic chicken DT40 cell lines with known DNA damage response pathways - wild type cell line (AID 743012); further: nearly all actives have a fitted effect of over 60% in size; further: potency means the concentration at half of the fitted maximal effect
Method in brief: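 First, wild type DT40 cells were plated at 300 per well and equilibrated about 0.5 h at 37 C/5% CO2. Next, compounds in DMSO were added and exposure lasted 40 h. Finally, CellTiter-Glo was added for 30 min at room temperature and luminescence recorded.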

[13] = qHTS assay for identifying genotoxic compounds that show differential cytotoxicity against isogenic chicken DT40 cell lines with known DNA damage response pathways - Rev3 mutant cell line (AID 743014); further: nearly all actives have a fitted effect of over 55% in size; further: potency means the concentration at half of the fitted maximal effect
[14] = qHTS assay for identifying genotoxic compounds that show differential cytotoxicity against isogenic chicken DT40 cell lines with known DNA damage response pathways - Rad54/Ku70 mutant cell line (AID 743015); further: nearly all actives have a fitted effect of over 60% in size; further: potency means the concentration at half of the fitted maximal effect
[15] = qHTS assay to identify small molecule antagonists of the androgen receptor (AR) signaling pathway - cell viability counter screen (AID 743033; further: nearly all actives have a fitted effect of over 45% in size)
[16] = qHTS assay to identify small molecule antagonists of the androgen receptor (AR) signaling pathway using the MDA cell line - cell viability counter screen (AID 743041; further: nearly all actives have a fitted effect of over 45% in size)
Method in brief: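 Cells were plated at 3,000 per well and left 5 h. Compounds in DMSO were then pinned in, followed by R1881. After 16 h at 37C, CellTiter-Fluor fluorescence gave viability.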

[17] = biological target: Androgen receptor (Homo sapiens) (UniProt P10275); experiment: qHTS assay to identify small molecule antagonists of the androgen receptor (AR) signaling pathway (AID 743035; active means well fitted inhibition curve with a large enough effect in the signal ratio in the repeat runs, not every such curve was filed as active; the % refers to the signal ratio)
Chain of Androgen receptor (Homo sapiens) (P10275 whole entry, looked up): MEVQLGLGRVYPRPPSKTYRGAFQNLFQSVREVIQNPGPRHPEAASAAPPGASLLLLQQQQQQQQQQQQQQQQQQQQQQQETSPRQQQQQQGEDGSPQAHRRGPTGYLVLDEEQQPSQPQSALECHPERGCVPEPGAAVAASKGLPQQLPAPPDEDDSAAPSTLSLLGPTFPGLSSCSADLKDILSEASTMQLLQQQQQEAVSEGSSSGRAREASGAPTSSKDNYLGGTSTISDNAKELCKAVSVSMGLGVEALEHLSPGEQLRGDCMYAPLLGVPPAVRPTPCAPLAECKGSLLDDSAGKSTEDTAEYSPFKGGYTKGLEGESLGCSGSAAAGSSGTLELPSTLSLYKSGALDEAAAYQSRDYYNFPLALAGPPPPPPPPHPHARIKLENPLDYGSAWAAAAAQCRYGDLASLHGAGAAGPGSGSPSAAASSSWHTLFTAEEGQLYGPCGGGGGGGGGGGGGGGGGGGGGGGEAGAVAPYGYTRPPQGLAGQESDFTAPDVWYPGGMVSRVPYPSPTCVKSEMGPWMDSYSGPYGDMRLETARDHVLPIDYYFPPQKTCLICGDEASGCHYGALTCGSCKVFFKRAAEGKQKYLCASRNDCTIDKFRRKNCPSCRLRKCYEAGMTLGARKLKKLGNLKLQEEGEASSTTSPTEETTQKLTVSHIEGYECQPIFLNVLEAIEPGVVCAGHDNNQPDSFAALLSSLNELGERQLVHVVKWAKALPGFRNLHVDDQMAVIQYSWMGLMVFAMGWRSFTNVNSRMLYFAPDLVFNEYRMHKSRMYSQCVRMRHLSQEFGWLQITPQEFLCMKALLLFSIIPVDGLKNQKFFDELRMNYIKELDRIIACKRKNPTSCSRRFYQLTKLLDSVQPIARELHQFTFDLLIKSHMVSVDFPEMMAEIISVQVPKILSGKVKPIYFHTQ
Method in brief: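 Beta-lactamase FRET read (2 h RT incubation with LiveBLAzer B/G) following 16 h of compound plus R1881 treatment of AR-UAS-bla HEK293 cells, which had been pre-incubated 4 h at 37C.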

[18] = biological target: Androgen receptor (Homo sapiens) (UniProt P10275); experiment: qHTS assay to identify small molecule agonists of the androgen receptor (AR) signaling pathway (AID 743036; active means well fitted activation curve with a large enough effect in the signal ratio in the repeat runs, with a control signal flat, not every such curve was filed as active; the % refers to the signal ratio)
Method in brief: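 Reporter line: GeneBLAzer AR-UAS-bla-GripTite (HEK293). Steps: plate cells, 4 h rest, add compounds, 16 h at 37C, add LiveBLAzer B/G substrate, 2 h at RT, read fluorescence.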

[19] = biological target: Androgen receptor (Homo sapiens) (UniProt P10275); experiment: qHTS assay to identify small molecule agonists of the androgen receptor (AR) signaling pathway using the MDA cell line (AID 743040; further: nearly all actives have a fitted effect of over 20% in size)
Method in brief: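 Cells plated, 5 h at 37C/0% CO2; compound or DMSO pinned; 16 h at 37C; ONE-Glo added; luminescence measured after 30 min at room temperature. Reporter line: MDA-kb2 with MMTV-luciferase responsive to AR and GR.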

[20] = biological target: Androgen receptor (Homo sapiens) (UniProt P10275); experiment: qHTS assay to identify small molecule antagonists of the androgen receptor (AR) signaling pathway using the MDA cell line (AID 743042; further: nearly all actives have a fitted effect of over 55% in size)
Method in brief: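 Antagonist mode: compounds plus R1881 agonist added to MDA-kb2 AR-luc cells, incubated 16 h at 37C. Luciferase reporter luminescence quantified, with multiplexed CellTiter-Fluor readout for cell viability.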

Measured: Potency

CCC(O)OC(O)CC (stereo unspecified)
inactive: [1] | [2] | [3] | [4] | [5] | [6] | [7] | [8] | [9] | [10] | [11] | [12] | [13] | [14] | [15] | [16]

FC(F)(F)c1ccc(Cl)c(Cl)c1
inactive: [1] | [2] | [3] | [4] | [5] | [6] | [7] | [8] | [9] | [10] | [11] | [12] | [14] | [15] | [17] | [18] | [19] | [16] | [20]

CC(C)(N)CO
inactive: [1] | [2] | [3] | [4] | [5] | [6] | [7] | [8] | [9] | [10] | [11] | [12] | [13] | [14] | [15] | [16]

CC(c1cc2ccccc2s1)N(O)C(N)=O (stereo unspecified)
inactive: [1] | [2] | [3] | [4] | [5] | [6] | [7] | [8] | [9] | [10] | [11] | [12] | [14] | [15] | [17] | [18] | [19] | [16] | [20]

O=P(OC(CCl)CCl)(OC(CCl)CCl)OC(CCl)CCl
inactive: [1] | [2] | [3] | [4] | [5] | [6] | [7] | [8] | [9] | [11] | [15] | [16]
active: [10] 21.8 µM and 30.9 µM | [12] 43.3 µM | [13] 30.5 µM and 19.3 µM | [14] 54.2 µM and 61.1 µM

c1ccc(OCCOc2ccccc2)cc1
inactive: [1] | [2] | [3] | [4] | [5] | [6] | [7] | [8] | [9] | [10] | [11] | [12] | [13] | [14] | [15] | [16]

Nc1ccccc1[N+](=O)[O-]
inactive: [1] | [2] | [3] | [4] | [5] | [6] | [7] | [8] | [9] | [10] | [11] | [12] | [14] | [15] | [16]

CCCCCC/C(C=O)=C\c1ccccc1
inactive: [1] | [2] | [3] | [4] | [5] | [6] | [7] | [8] | [9] | [10] | [11] | [12] | [14] | [15] | [16]

CCCCCCOCCO
inactive: [1] | [2] | [3] | [4] | [5] | [6] | [7] | [8] | [9] | [10] | [11] | [12] | [13] | [14] | [15] | [16]

CN(C)CCCN
inactive: [1] | [2] | [3] | [4] | [5] | [6] | [7] | [8] | [9] | [10] | [11] | [12] | [13] | [14] | [15] | [16]

O=C(O)c1ccc2c(c1)C(=O)OC2=O
inactive: [1] | [2] | [3] | [4] | [5] | [6] | [7] | [8] | [9] | [10] | [11] | [12] | [14] | [15] | [17] | [18] | [19] | [16] | [20]

C#CCN(C)Cc1ccccc1
inactive: [1] | [2] | [3] | [4] | [5] | [6] | [7] | [8] | [9] | [10] | [11] | [12] | [13] | [14] | [15] | [16]

CC(=O)CC(=O)Nc1ccccc1C
inactive: [1] | [2] | [3] | [4] | [5] | [6] | [7] | [8] | [9] | [10] | [11] | [12] | [13] | [14] | [15] | [16]

OCC(CO)(CBr)CBr
inactive: [1] | [2] | [3] | [4] | [5] | [6] | [7] | [8] | [9] | [10] | [11] | [12] | [13] | [14] | [15] | [16]

C=C(C)C(=O)OCCOCCOCCOC(=O)C(=C)C
inactive: [1] | [2] | [3] | [4] | [5] | [6] | [7] | [8] | [9] | [10] | [11] | [12] | [14] | [15] | [16]

c1ccc2scnc2c1
inactive: [1] | [2] | [3] | [4] | [5] | [6] | [7] | [8] | [9] | [10] | [11] | [12] | [14] | [15] | [16]
